Values joined by “and” are separate entries in the source; they are usually repeats but may differ in a detail not shown here. Equal values may be shown once. Records with an inconclusive call do not appear. A structure can be active in one record and inactive in another. Active and inactive are the calls of the source. Unless noted, the call rests on the fitted dose curve; in most records, active means well fitted curve in the direction sought with a large enough effect in the repeat runs; inconclusive means weak or mixed curves; inactive means no such curve, though single readings can be large; an effect the other way counts as inactive or inconclusive.
Tests used:
[1] = qHTS assay to identify aromatase inhibitors - cell viability counter screen (AID 743084);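 further: cells stimulated with testosterone during compound exposure; nearly all actives have a fitted effect of over 55% in size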; further: potency means the concentration at half of the fitted maximal effect
[2] = qHTS assay to identify small molecule that activate the aryl hydrocarbon receptor (AhR) signaling pathway - cell viability counter screen (AID 743086); further: nearly all actives have a fitted effect of over 45% in size; further: potency means the concentration at half of the fitted maximal effect
Procedure, shortened: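 Cytotoxicity counter screen: CellTiter-Fluor signal (30 min, 37 C) in 4000 HepG2 cells/well carrying the DRE-luciferase reporter, following 24 h compound exposure at 37 C.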

[3] = molecular target: Peroxisome proliferator-activated receptor gamma (Homo sapiens) (UniProt P37231); assay: qHTS assay to identify small molecule agonists of the peroxisome proliferator-activated receptor gamma (PPARg) signaling pathway (AID 743094; active means well fitted activation curve with a large enough effect in the signal ratio in the repeat runs, not every such curve was filed as active; the % refers to the signal ratio)
Procedure, shortened: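 Following 5 h plating at 37C, PPARg-bla HEK293H cells receive compound or DMSO for 17 h; fluorescence intensity is recorded after LiveBLAzer B/G loading for 1 h at room temperature.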

[4] = molecular target: Peroxisome proliferator-activated receptor gamma (Homo sapiens) (UniProt P37231); assay: qHTS assay to identify small molecule antagonists of the peroxisome proliferator-activated receptor gamma (PPARg) signaling pathway (AID 743191; calls by dose curve; further: series mostly up to about 63 µM; nearly all actives have a fitted effect of over 30% in size)
Procedure, shortened: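 Beta-lactamase reporter under UAS control in HEK293H PPARg-bla cells; compound treatment 17 h at 37C. Read-out: fluorescence intensity after 1 h room-temperature incubation with LiveBLAzer B/G FRET substrate.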

[5] = qHTS assay to identify small molecule antagonists of the peroxisome proliferator-activated receptor gamma (PPARg) signaling pathway - cell viability counter screen (AID 743194); further: nearly all actives have a fitted effect of over 55% in size
Procedure, shortened: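 Viability was measured as CellTiter-Glo luminescence in GeneBLAzer PPARg UAS-bla HEK293H cells. These cells had been exposed 17 h at 37 C to compounds together with rosiglitazone at 50 nM final, with the beta-lactamase readout taken in the same wells.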

[6] = qHTS assay for small molecule agonists of the antioxidant response element (ARE) signaling pathway - cell viability counter screen (AID 743203; calls by dose curve; further: nearly all actives have a fitted effect of over 55% in size; further: potency means the concentration at half of the fitted maximal effect)
Procedure, shortened: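 Compounds in DMSO were pinned onto ARE-bla HepG2 cells plated 5 hrs earlier at 2,000 cells/well. Sixteen hours later at 37C/5% CO2, CellTiter-Glo was added and luminescence measured after 30 min at room temperature.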

[7] = qHTS assay for small molecule activators of the heat shock response signaling pathway - cell viability counter screen (AID 743209); further: nearly all actives have a fitted effect of over 50% in size; further: potency means the concentration at half of the fitted maximal effect
Procedure, shortened: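 Counter screen for cytotoxicity in HeLa HSE-bla reporter cells. Treatment was 5 h at 37 C; viability was detected by luminescent ATP assay (CellTiter-Glo) in the same wells as the beta-lactamase read.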

[8] = qHTS assay for small molecule activators of the heat shock response signaling pathway (AID 743210; active means well fitted activation curve with a large enough effect in the signal ratio in the repeat runs, with a control signal flat, not every such curve was filed as active; the % refers to the signal ratio;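 further: HeLa cells with beta-lactamase reporter driven by heat shock elements; series mostly up to about 63 µM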)
Procedure, shortened: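 In HSE-bla HeLa cells, 5 h compound incubation (37 C) precedes addition of LiveBLAzer B/G substrate; after 2.5 h at room temperature, fluorescence intensity indicates reporter induction.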

[9] = molecular target: Peroxisome proliferator-activated receptor delta (Homo sapiens) (UniProt Q03181); assay: qHTS assay to identify small molecule agonists of the peroxisome proliferator-activated receptor delta (PPARd) signaling pathway (AID 743212; calls by dose curve)
Procedure, shortened: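 HEK293H UAS-bla reporter cells, human PPARd system; compounds delivered in DMSO after 5 h plating, then at 37 C. Beta-lactamase FRET read, 2 h RT substrate step.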

[10] = qHTS assay to identify small molecule antagonists of the peroxisome proliferator-activated receptor delta (PPARd) signaling pathway - cell viability counter screen (AID 743213); further: nearly all actives have a fitted effect of over 50% in size; further: potency means the concentration at half of the fitted maximal effect
Procedure, shortened: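 Luminescence from CellTiter-Glo, added after the bla read and incubated 30 min at room temperature, gives viability of HEK293H PPARd-bla cells exposed to compounds for 17 h at 37 C with 300 nM L165041.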

[11] = molecular target: Peroxisome proliferator-activated receptor delta (Homo sapiens) (UniProt Q03181); assay: qHTS assay to identify small molecule antagonists of the peroxisome proliferator-activated receptor delta (PPARd) signaling pathway (AID 743215; active means well fitted inhibition curve with a large enough effect in the signal ratio in the repeat runs, not every such curve was filed as active; the % refers to the signal ratio;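 further: cells stimulated with agonist L165041 at 300 nM final during compound exposure; series mostly up to about 62 µM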)
Procedure, shortened: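 With L165041 present at 300 nM final, compounds were incubated 17 h at 37 C on PPARd UAS-bla HEK293H cells. A FRET-based beta-lactamase substrate was then applied for 2 h at room temperature and fluorescence intensity recorded.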

[12] = molecular target: Bile acid receptor (Homo sapiens) (UniProt Q96RI1); assay: qHTS assay to identify small molecule antagonists of the farnesoid-X-receptor (FXR) signaling pathway (AID 743217; active means well fitted inhibition curve with a large enough effect in the signal ratio in the repeat runs, not every such curve was filed as active; the % refers to the signal ratio)
Procedure, shortened: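 In this cell-based antagonist screen, inhibition of CDCA-driven (50 uM final) UAS-beta-lactamase expression in HEK 293T cells was measured by FRET fluorescence following 16 h compound exposure at 37 °C.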

[13] = qHTS assay to identify small molecule agonists of the farnesoid-X-receptor (FXR) signaling pathway - cell viability counter screen (AID 743218); further: nearly all actives have a fitted effect of over 45% in size; further: potency means the concentration at half of the fitted maximal effect
Procedure, shortened: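 After 16 h at 37 C with test compounds, FXR-bla HEK 293T cells were given LiveBLAzer B/G substrate for 2 h at RT and then CellTiter-Glo; luminescence was taken after 30 min.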

[14] = molecular target: Bile acid receptor (Homo sapiens) (UniProt Q96RI1); assay: qHTS assay to identify small molecule agonists of the farnesoid-X-receptor (FXR) signaling pathway (AID 743220; active means well fitted activation curve with a large enough effect in the signal ratio in the repeat runs, not every such curve was filed as active; the % refers to the signal ratio)
Procedure, shortened: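 Beta-lactamase reporter under UAS control in GeneBLAzer FXR HEK 293T cells (5000/well) measured with LiveBLAzer FRET substrate after 2 h at room temperature. Compound exposure lasted 16 h at 37C.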

[15] = qHTS assay to identify small molecule antagonists of the farnesoid-X-receptor (FXR) signaling pathway - cell viability counter screen (AID 743221; active means well fitted cell-killing curve with a large enough effect in the repeat runs, not every such curve was filed as active; further: nearly all actives have a fitted effect of over 50% in size; further: potency means the concentration at half of the fitted maximal effect)
Procedure, shortened: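 Luminescence from CellTiter-Glo measures cytotoxicity in GeneBLAzer FXR-UAS-bla HEK 293T cells. Cells were exposed to compounds with 50 uM chenodeoxycholic acid (final) for 16 h at 37 C, in wells also used for the reporter readout.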

[16] = molecular target: Vitamin D3 receptor (Homo sapiens) (UniProt P11473); assay: qHTS assay to identify small molecule agonists of the vitamin D receptor (VDR) signaling pathway (AID 743222; calls by dose curve; further: potency means the concentration at half of the fitted maximal effect)
Procedure, shortened: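 VDR-bla cells were seeded, left 4 h, treated with compounds in DMSO for 16 h, incubated 2 h at RT with B/G FRET substrate, and read for fluorescence.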

[17] = molecular target: Vitamin D3 receptor (Homo sapiens) (UniProt P11473); assay: qHTS assay to identify small molecule antagonists of the vitamin D receptor (VDR) signaling pathway (AID 743223; active means well fitted inhibition curve with a large enough effect in the signal ratio in the repeat runs, not every such curve was filed as active; the % refers to the signal ratio; further: potency means the concentration at half of the fitted maximal effect)
Procedure, shortened: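 Antagonist mode uses 1alpha,25-dihydroxyvitamin D3 at 3 nM final as stimulus. VDR-bla cells receive compounds in DMSO, incubate 16 h at 37C, then a beta-lactamase FRET substrate for 2 h at room temperature before fluorescence measurement.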

[18] = molecular target: Aryl hydrocarbon receptor (Homo sapiens) (UniProt P35869); assay: qHTS assay to identify small molecule that activate the aryl hydrocarbon receptor (AhR) signaling pathway (AID 743085); further: nearly all actives have a fitted effect of over 15% in size; further: potency means the concentration at half of the fitted maximal effect;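 on activation: HG2L7.5c1 human HepG2 liver cells with stably integrated DRE-driven firefly reporter; series mostly up to about 70 µM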
Procedure, shortened: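 Cell line HG2L7.5c1 (human hepatoma, 20× DRE-luc). Plated, 5 h 37C, compound/DMSO added, 24 h 37C. CellTiter-Fluor 30 min 37C → fluorescence; then ONE-Glo 30 min RT → luminescence.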

[19] = qHTS assay for small molecule agonists of the antioxidant response element (ARE) signaling pathway (AID 743202; active means well fitted activation curve with a large enough effect in the signal ratio in the repeat runs, not every such curve was filed as active; the % refers to the signal ratio; further: potency means the concentration at half of the fitted maximal effect)
Procedure, shortened: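 An ARE-responsive beta-lactamase gene stably integrated in HepG2 cells serves as reporter. After 5 h plating and 16 h compound incubation at 37 C, fluorescence of the B/G FRET substrate was measured.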

[20] = qHTS assay to identify small molecule agonists of the peroxisome proliferator-activated receptor delta (PPARd) signaling pathway - cell viability counter screen (AID 743211); further: nearly all actives have a fitted effect of over 55% in size; further: potency means the concentration at half of the fitted maximal effect
Procedure, shortened: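 HEK293H PPARd-bla, 3000 cells/well; 5 h preincubation 37C/5% CO2; cpd in DMSO, 17 h 37C; B/G FRET substrate 2 h RT; CellTiter-Glo 30 min RT, luminescence.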

Measured: Potency

Chain of Aryl hydrocarbon receptor (Homo sapiens) (P35869 whole entry, looked up): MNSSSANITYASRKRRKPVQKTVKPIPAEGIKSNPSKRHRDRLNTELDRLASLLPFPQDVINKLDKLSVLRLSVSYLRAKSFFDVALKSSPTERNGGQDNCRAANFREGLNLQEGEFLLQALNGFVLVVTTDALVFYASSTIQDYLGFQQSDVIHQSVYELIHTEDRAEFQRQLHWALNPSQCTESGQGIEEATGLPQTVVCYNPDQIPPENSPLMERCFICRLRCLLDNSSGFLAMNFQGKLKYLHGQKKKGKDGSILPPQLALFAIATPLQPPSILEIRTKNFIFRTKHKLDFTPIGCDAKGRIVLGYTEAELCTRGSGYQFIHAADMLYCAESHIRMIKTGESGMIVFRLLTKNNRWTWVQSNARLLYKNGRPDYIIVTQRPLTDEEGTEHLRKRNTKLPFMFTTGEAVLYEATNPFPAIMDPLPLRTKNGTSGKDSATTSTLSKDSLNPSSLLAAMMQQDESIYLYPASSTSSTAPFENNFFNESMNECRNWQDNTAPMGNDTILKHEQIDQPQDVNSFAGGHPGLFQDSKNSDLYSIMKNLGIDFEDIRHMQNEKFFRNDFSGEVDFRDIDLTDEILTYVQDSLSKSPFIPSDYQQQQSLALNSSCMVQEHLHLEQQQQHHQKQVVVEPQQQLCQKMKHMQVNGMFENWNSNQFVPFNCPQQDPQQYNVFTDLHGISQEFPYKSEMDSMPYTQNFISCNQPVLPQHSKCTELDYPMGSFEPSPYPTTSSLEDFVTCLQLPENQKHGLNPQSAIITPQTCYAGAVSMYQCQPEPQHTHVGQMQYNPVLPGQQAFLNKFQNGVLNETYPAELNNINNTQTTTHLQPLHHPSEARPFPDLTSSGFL
Chain of Peroxisome proliferator-activated receptor delta (Homo sapiens) (Q03181 whole entry, looked up): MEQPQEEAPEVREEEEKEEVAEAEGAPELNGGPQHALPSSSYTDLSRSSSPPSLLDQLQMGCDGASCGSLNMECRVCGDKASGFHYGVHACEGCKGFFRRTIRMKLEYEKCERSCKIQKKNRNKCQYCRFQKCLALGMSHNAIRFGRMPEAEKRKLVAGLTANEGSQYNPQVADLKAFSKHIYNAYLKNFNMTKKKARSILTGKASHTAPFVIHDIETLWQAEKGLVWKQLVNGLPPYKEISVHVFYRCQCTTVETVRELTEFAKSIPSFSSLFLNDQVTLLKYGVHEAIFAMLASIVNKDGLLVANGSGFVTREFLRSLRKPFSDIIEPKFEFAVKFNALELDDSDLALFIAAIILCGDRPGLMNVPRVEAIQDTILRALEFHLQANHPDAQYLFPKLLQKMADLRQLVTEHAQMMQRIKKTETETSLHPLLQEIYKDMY
Chain of Vitamin D3 receptor (Homo sapiens) (P11473 whole entry, looked up): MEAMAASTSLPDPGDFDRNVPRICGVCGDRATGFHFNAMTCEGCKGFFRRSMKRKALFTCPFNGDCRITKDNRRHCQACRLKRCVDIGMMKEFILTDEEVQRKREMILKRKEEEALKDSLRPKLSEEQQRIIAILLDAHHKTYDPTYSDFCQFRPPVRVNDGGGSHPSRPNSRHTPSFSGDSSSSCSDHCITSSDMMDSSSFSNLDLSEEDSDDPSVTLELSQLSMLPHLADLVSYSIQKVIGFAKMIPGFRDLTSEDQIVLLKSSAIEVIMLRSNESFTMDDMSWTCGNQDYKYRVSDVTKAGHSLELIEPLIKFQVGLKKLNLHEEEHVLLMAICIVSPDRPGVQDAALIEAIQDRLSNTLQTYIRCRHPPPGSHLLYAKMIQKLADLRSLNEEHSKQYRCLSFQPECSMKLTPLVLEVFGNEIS
Chain of Bile acid receptor (Homo sapiens) (Q96RI1 whole entry, looked up): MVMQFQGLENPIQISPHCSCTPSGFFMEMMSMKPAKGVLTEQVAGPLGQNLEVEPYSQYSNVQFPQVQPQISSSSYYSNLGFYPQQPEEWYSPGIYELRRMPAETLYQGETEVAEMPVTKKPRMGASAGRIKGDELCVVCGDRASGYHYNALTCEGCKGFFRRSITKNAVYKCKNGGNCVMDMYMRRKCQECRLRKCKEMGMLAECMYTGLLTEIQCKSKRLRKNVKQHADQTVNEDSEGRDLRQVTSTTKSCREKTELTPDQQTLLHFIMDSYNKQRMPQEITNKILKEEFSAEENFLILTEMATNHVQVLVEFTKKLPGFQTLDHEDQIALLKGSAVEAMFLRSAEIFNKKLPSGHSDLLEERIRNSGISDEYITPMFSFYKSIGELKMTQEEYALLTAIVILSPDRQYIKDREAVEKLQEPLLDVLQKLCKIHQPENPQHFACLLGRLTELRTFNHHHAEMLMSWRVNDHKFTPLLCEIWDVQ
Chain of Peroxisome proliferator-activated receptor gamma (Homo sapiens) (P37231 whole entry, looked up): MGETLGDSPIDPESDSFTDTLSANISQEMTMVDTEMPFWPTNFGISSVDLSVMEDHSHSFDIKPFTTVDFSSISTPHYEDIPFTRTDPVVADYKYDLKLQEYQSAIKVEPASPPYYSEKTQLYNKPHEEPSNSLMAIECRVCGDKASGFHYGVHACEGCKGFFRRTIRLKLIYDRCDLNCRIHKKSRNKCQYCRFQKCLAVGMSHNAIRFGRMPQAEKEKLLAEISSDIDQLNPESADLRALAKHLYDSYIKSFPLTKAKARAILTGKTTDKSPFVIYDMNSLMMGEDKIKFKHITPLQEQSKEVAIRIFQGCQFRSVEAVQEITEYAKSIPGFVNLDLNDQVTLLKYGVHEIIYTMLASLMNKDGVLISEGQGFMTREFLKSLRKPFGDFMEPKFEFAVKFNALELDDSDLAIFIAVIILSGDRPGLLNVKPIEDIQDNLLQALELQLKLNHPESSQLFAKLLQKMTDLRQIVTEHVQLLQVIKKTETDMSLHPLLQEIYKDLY

CCCCNC(N)=O
inactive: [1] | [2] | [3] | [4] | [5] | [6] | [7] | [8] | [9] | [10] | [11] | [12] | [13] | [14] | [15] | [16] | [17]

O=S(=O)(O)c1cc(S(=O)(=O)O)c2c(N=Nc3ccccc3)c(O)ccc2c1
inactive: [18] | [5] | [19] | [6] | [7] | [8] | [9] | [10] | [11] | [12] | [13] | [14] | [15] | [16] | [17]
active: [1] 24.4 µM and 27.3 µM | [2] 21.8 µM and 21.7 µM

S=c1nc[nH]c2nc[nH]c12
active: [6] 0.842 µM | [20] 23.9 µM
inactive and 23.7 µM (active): [18]
inactive: [1] | [2] | [7] | [8] | [9] | [11] | [13] | [17]

C[C@@H](O)[C@H]1C(=O)N2C(C(=O)O)=C(S[C@@H]3CN[C@H](C(=O)N(C)C)C3)[C@H](C)[C@H]12
inactive: [1] | [2] | [3] | [4] | [5] | [19] | [6] | [7] | [8] | [20] | [10] | [13] | [15] | [16] | [17]

CC(C)n1c(/C=C/[C@@H](O)C[C@@H](O)CC(=O)O)c(-c2ccc(F)cc2)c2ccccc21
inactive: [1] | [2] | [19] | [6] | [7] | [8] | [20] | [13] | [15]
active: [18] 15 µM

CC#C[C@]1(O)CC[C@H]2[C@@H]3CCC4=CC(=O)CCC4=C3[C@@H](c3ccc(N(C)C)cc3)C[C@@]21C
inactive: [1] | [18] | [2] | [6] | [7] | [10] | [15]

C=C(C)C(=O)OCCCCCC
inactive: [1] | [2] | [3] | [5] | [19] | [6] | [7] | [8] | [20] | [9] | [10] | [13] | [15] | [16] | [17]

CC(C)NCC(O)COc1cccc2ccccc12 (configuration not stated)
active: [10] 49.5 µM and 21.9 µM
inactive: [1] | [18] | [2] | [5] | [6] | [7] | [8] | [20] | [12] | [13] | [14] | [15] | [16] | [17]

CN(C)c1ccc(C(=N)c2ccc(N(C)C)cc2)cc1
inactive: [3] | [6] | [7] | [8] | [9] | [10] | [13] | [15] | [16]
active: [2] 23.4 µM | [17] 5.93 µM

O=c1c(-c2ccc(O)cc2)coc2cc(O)ccc12
inactive: [1] | [2] | [3] | [5] | [7] | [8] | [20] | [9] | [10] | [11] | [13] | [14] | [15]

CNC[C@H](O)[C@@H](O)[C@H](O)[C@H](O)CO
inactive: [2] | [6] | [7] | [8] | [9] | [10] | [11] | [12] | [13] | [14] | [15] | [16] | [17]

O=C1N=C(O)CN1/N=C/c1ccc(-c2ccc([N+](=O)[O-])cc2)o1
inactive: [1] | [6] | [7] | [8] | [20] | [10] | [15] | [16] | [17]
inactive and 48.6 µM (active): [2]

CCCCCCCCCCCCN
inactive: [18] | [2] | [3] | [9] | [11]
inactive and 43.6 µM (active): [7] | [13]
inactive and 49 µM (active): [10] | [15]
inactive and 24.3 µM (active): [6]

Cc1cc(O)cc(C)c1Cl
inactive: [1] | [2] | [3] | [4] | [19] | [6] | [7] | [8] | [20] | [9] | [10] | [11] | [13] | [15]

CCCCC(CC)COC(=O)CCCCCCCC(=O)OCC(CC)CCCC (configuration not stated)
inactive: [2] | [5] | [19] | [6] | [7] | [8] | [20] | [9] | [10] | [11] | [12] | [13] | [14] | [15]

C=C1CC[C@H](O)CC1=C/C=C1\CCC[C@]2(C)[C@@H]([C@H](C)/C=C/[C@H](C)C(C)C)CC[C@@H]12
active: [19] 13.6 µM and 24.3 µM | [20] 54.5 µM and 6.16 µM | [16] 3.86 µM
inactive: [1] | [18] | [2] | [6] | [7] | [10] | [11] | [14] | [15]

CC(=O)CCc1ccccc1
inactive: [1] | [2] | [3] | [4] | [5] | [6] | [7] | [8] | [10] | [13] | [15] | [16] | [17]

O=[N+]([O-])c1cc(N(CCO)CCO)ccc1NCCO
inactive: [18] | [5] | [19] | [6] | [7] | [8] | [9] | [10] | [11] | [13] | [15] | [16] | [17]
active: [1] 48.5 µM and 61.1 µM

Cc1cc(NS(=O)(=O)c2ccc(N)cc2)no1
inactive: [1] | [2] | [19] | [6] | [7] | [8] | [20] | [10] | [12] | [13] | [14] | [15] | [16] | [17]

CN(CCOc1ccc(CC2SC(=O)NC2=O)cc1)c1ccccn1 (configuration not stated)
inactive: [18] | [2] | [5] | [6] | [7] | [8] | [20] | [10] | [12] | [13] | [14] | [15]

From PubChem BioAssay (Tox21)
